Laboratory results from PubChem BioAssay (Tox21).
Several values for one entry are separate records, joined by “and”; a condition that tells them apart may be missing. Equal entries are not always repeated. Results filed as inconclusive are left out. Entries that show only a call come without a potency. Where a structure was tested more than once in an assay, its records may differ in their call. Activity calls are given as the source filed them. Unless noted, calls come from the whole dose curve; as a rule, active = well fitted curve in the direction sought with a large enough effect in the repeat runs; inconclusive = weak or mixed curves; inactive = no such curve, though single readings can be large; an effect the other way counts as inactive or inconclusive.

What was measured:
[1] = qHTS assay to identify small molecule agonists of the hypoxia (HIF-1) signaling pathway - cell viability counter screen (AID 1224844; calls by dose curve; note: nearly all actives have a fitted effect of over 50% in size; note: potency is the fitted concentration of half-maximal effect)
Outline: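 CellTiter-Glo luminescence read-out, 30 min RT, taken in the same wells as the beta-lactamase HRE reporter assay; HRE-bla ME-180 cells, 0.5% dialyzed FBS, 17 hr compound treatment at 37C, 5% CO2.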

[2] = qHTS assay to identify small molecule agonists of H2AX (AID 1224845; active = well fitted activation curve with a large enough effect in the signal ratio in the repeat runs, not every such curve was filed as active; the % refers to the signal ratio; note: potency is the fitted concentration of half-maximal effect)
Outline: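 Phospho-H2AX Ser139 measured by HTRF (ex 320 nm; em 665 and 620 nm) after 24 hr antibody incubation. Compounds, 15 concentrations, 0.76% DMSO, were applied to CHO-K1 cells for 3hr at 37C before lysis.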

[3] = qHTS assay to identify small molecule agonists of H2AX - cell viability counter screen (AID 1224847; calls by dose curve; note: nearly all actives have a fitted effect of over 30% in size; note: potency is the fitted concentration of half-maximal effect)
Outline: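 Quantitative HTS viability measurement: CHO-K1 wild-type cells in serum (10% FBS) medium, short 3 hr drug exposure at 37C with 0.76% DMSO, CellTiter-Glo luminescent detection.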

[4] = qHTS assay to identify small molecule antagonists of the estrogen related receptor (ERR) signaling pathway from Tox21 library (AID 1224848); note: nearly all actives have a fitted effect of over 50% in size; note: potency is the fitted concentration of half-maximal effect
Outline: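 ERR cell line, 2,000 cells/well. 6 h settle, then compound (DMSO) added; 18 h at 37 C; ONE-Glo luminescence after 30 min RT.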

[5] = qHTS assay to identify small molecule agonists of the estrogen related receptor (ERR) signaling pathway from Tox21 library (AID 1224849; calls by dose curve; note: nearly all actives have a fitted effect of over 15% in size); conditions: ERR reporter cell line, ONE-Glo luciferase, 18 h
Outline: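 Luminescence readout (ONE-Glo, 30 min RT) after 18 h compound exposure at 37 C of NTP-supplied ERR reporter cells; cells were plated 6 h before compound addition by pin tool.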

[6] = qHTS RealTime-Glo MT Cell Viability Assay in HepG2 cells - 24 hour (AID 1224867); note: nearly all actives have a fitted effect of over 50% in size; note: potency is the fitted concentration of half-maximal effect
Outline: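 Viability was tracked continuously by NanoLuc luminescence from prosubstrate reduced by living HepG2 cells, at successive time points over 40 h of compound exposure. Cells with reagent were preincubated 5 h at 37 °C before compound addition.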

[7] = qHTS RealTime-Glo MT Cell Viability Assay in HEK293 cells - 32 hour (AID 1224868); note: nearly all actives have a fitted effect of over 50% in size; note: potency is the fitted concentration of half-maximal effect
Outline: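 Viability tracked continuously by luminescence as live cells reduce a prosubstrate for NanoLuc; HEK293 cells preincubated 5 h, compound-treated at 37 C, and read at 0, 8, 16, 24, 32 and 40 h.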

[8] = A CellTox Green Cytotoxicity Assay to monitor cytotoxicity in HEK293 cells - 0 hour (AID 1224869); note: nearly all actives have a fitted effect of over 50% in size
Outline: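 Read-out: fluorescence of a cell-impermeant cyanine dye staining DNA of dead cells, proportional to cytotoxicity. HEK293, 600 cells/well with reagent, compound (23 nL DMSO) added after 5 h; reads at 0, 8, 16, 24, 32, 40 h.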

[9] = qHTS RealTime-Glo MT Cell Viability Assay in HepG2 cells - 40 hour (AID 1224870); note: nearly all actives have a fitted effect of over 50% in size; note: potency is the fitted concentration of half-maximal effect
Outline: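 Real-time viability: cells seeded at 600 per well together with NanoLuc and cell-permeant prosubstrate, compounds added after 5 h incubation. Luminescence tracked at 0, 8, 16, 24, 32 and 40 h of exposure.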

[10] = qHTS assay to identify small molecule agonists of the hypoxia (HIF-1) signaling pathway (AID 1224846; active = well fitted activation curve with a large enough effect in the signal ratio in the repeat runs, not every such curve was filed as active; the % refers to the signal ratio)
Outline: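 Beta-lactamase FRET read-out (CCF4-AM substrate) from ME-180 cells carrying an HRE-driven bla reporter, after 17 hrs compound exposure at 37C/5% CO2. Cells were seeded at 2,000 per well in 0.5% dialyzed FBS medium and preincubated 5 hrs.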

| Structure (SMILES) | Potency [1] | Potency [2] | Potency [3] | Potency [4] | activity change, positive = activation ([5]; at 42.5 µM (top of the series)) | activity change, positive = activation ([5]; at 92.4 µM (top of the series)) | Potency [6] | Potency [7] | Potency [8] | Potency [9] | outcome [10] |
| --- | --- | --- | --- | --- | --- | --- | --- | --- | --- | --- | --- |
| NC(=O)CN1CCCC1=O | inactive | inactive | inactive | inactive | 2.36% (inactive) | 6.19% (inactive) | inactive | inactive | inactive | inactive |  |
| N#Cc1c(Cl)c(Cl)c(Cl)c(C#N)c1Cl | 3.03 µM (active) and 3.09 µM (active) |  | 55.6 µM (active) |  |  |  | 21.5 µM (active) and 4.9 µM (active) | 1.7 µM (active) and 1.23 µM (active) | inactive | 19.1 µM (active) and 3.47 µM (active) |  |
| O=C(O)CF |  | inactive | inactive |  |  |  | inactive | inactive | inactive | inactive | inactive |
| CN(C)c1ccccc1 |  | inactive | inactive | inactive |  | -1.62% (inactive) and 6.09% (inactive) | inactive | inactive | inactive | inactive | inactive |
| CC(O)CN(CC(C)O)CC(C)O (stereo not given) |  | inactive | inactive |  |  |  | inactive | inactive | inactive | inactive | inactive |
| Nc1ccc2ccccc2c1 |  | inactive | inactive | inactive |  | 30.3% (active) | inactive | inactive | inactive | inactive | inactive |
| CC1(C)C(C(=O)OC(C#N)c2cccc(Oc3ccccc3)c2)C1(C)C (stereo not given) |  | inactive |  | 30.9 µM (active) |  | -46.1% (inactive) and -24.4% (inactive) | inactive | inactive | inactive | inactive | inactive |
| CC(C)Nc1nc(Cl)nc(NC(C)C)n1 |  | inactive | inactive | inactive |  | 1.71% (inactive) and -9.11% (inactive) | inactive | inactive | inactive | inactive | inactive |
| Oc1ccc(Cl)cc1Cc1ccccc1 |  | inactive | 89.8 µM (active) and 81 µM (active) |  |  |  | inactive and 49.6 µM (active) | 21.9 µM (active) and 19.7 µM (active) |  | inactive |  |
| C[N+](C)(C)C |  | inactive | inactive |  |  |  | inactive | inactive | inactive | inactive | inactive |
| CC(C)Nc1ccc(Nc2ccccc2)cc1 |  |  | 50.3 µM (active) and 89.8 µM (active) | 15.3 µM (active) and 48.6 µM (active) |  | -81.7% (inactive) and -69.9% (inactive) | 54.7 µM (active) and 49 µM (active) | 17.3 µM (active) and 19.5 µM (active) |  |  |  |
| CC[n+]1c(-c2ccccc2)c2cc(N)ccc2c2ccc(N)cc21 |  |  | inactive |  |  |  |  | 4.34 µM (active) and 5.35 µM (active) |  | inactive |  |
| ClC(Cl)(Cl)Br |  | inactive | inactive |  |  |  | inactive | inactive | inactive | inactive | inactive |
| S=c1[nH]c2ccccc2[nH]1 |  | inactive | inactive | inactive |  | -4.19% (inactive) and 0.256% (inactive) | inactive | inactive | inactive | inactive | inactive |
| CCC[CH2][Sn]([Cl])([Cl])[CH2]CCC |  | 1.28 µM (active) and 1.27 µM (active) | 11.4 µM (active) and 25.3 µM (active) | 155 nM (active) and 172 nM (active) |  | -84.1% (inactive) and -80% (inactive) | 313 nM (active) and 219 nM (active) | 99 nM (active) and 123 nM (active) | inactive | 198 nM (active) and 138 nM (active) |  |
| COC(=O)Nc1nc2ccccc2[nH]1 |  | inactive | inactive |  |  |  | inactive |  |  | inactive | inactive |
| CCNc1nc(Cl)nc(NC(C)(C)C#N)n1 |  | inactive | inactive |  |  |  | inactive | inactive | inactive | inactive | inactive |
| CC(C)COC(=O)c1ccccc1C(=O)OCC(C)C |  | inactive | inactive |  |  |  | inactive | inactive |  | inactive | inactive |
| CCN(CC)C(=O)C(C)Oc1cccc2ccccc12 (stereo not given) |  | inactive |  |  |  |  | inactive | inactive |  | inactive | inactive |
| CC(C)(c1ccccc1)c1ccc(O)cc1 |  |  | 112 µM (active) and 101 µM (active) |  |  |  | inactive | 27.5 µM (active) |  | inactive |  |

| Structure (SMILES) | Potency [1] | Potency [2] | Potency [3] | Potency [4] | activity change, positive = activation ([5]; at 42.5 µM (top of the series)) | activity change, positive = activation ([5]; at 92.4 µM (top of the series)) | Potency [6] | Potency [7] | Potency [8] | Potency [9] | outcome [10] |
| --- | --- | --- | --- | --- | --- | --- | --- | --- | --- | --- | --- |
| COc1ccc(O)c(C(C)(C)C)c1 |  | inactive | inactive |  |  |  | inactive | inactive |  | inactive | inactive |
| CNC(=O)CSP(=S)(OC)OC |  |  | inactive |  |  |  | inactive | inactive |  | inactive | inactive |
| Cl |  | inactive | inactive |  |  |  | inactive | inactive |  | inactive | inactive |
| CCOP(=O)(O)OCC (tested in a mixture with another compound) |  | inactive | inactive and 28.2 µM (active) |  |  |  | inactive and 48.6 µM (active) | inactive and 4.33 µM (active) |  | inactive and 43.3 µM (active) | inactive |
| ClCc1ccccn1 |  | inactive | inactive |  |  |  | inactive | inactive | inactive | inactive | inactive |
| Cc1ccc(N=CN(C)C=Nc2ccc(C)cc2C)c(C)c1 |  | inactive | 101 µM (active) and inactive |  |  |  | inactive | 43.8 µM (active) and 43.6 µM (active) and inactive | inactive | inactive | inactive |
| Nc1ncn[nH]1 |  | inactive | inactive |  |  |  | inactive | inactive | inactive | inactive | inactive |
| COc1ccc(C=O)cc1OC |  | inactive | inactive | inactive |  | -3.94% (inactive) and -4.02% (inactive) | inactive | inactive |  | inactive | inactive |
| COc1ccc(CO)cc1 |  | inactive | inactive |  |  |  | inactive | inactive |  | inactive | inactive |
| CCOS(=O)(=O)OCC |  | inactive | inactive |  |  |  | inactive | inactive | inactive | inactive | inactive |
| CNC(=S)S |  | inactive | inactive |  |  |  | inactive | inactive | inactive | inactive | inactive |
| CC(C)(c1ccc(OCC2CO2)cc1)c1ccc(OCC2CO2)cc1 (stereo not given) |  | inactive | inactive | 61.9 µM (active) |  | -61.1% (inactive) and -21.3% (inactive) | inactive | inactive | inactive | inactive | inactive |
| C=CC(=O)OCC(CC)(COC(=O)C=C)COC(=O)C=C |  |  |  | 15.8 µM (active) and 19.3 µM (active) |  | -82.1% (inactive) and -76.4% (inactive) | 25.2 µM (active) and 12.3 µM (active) | 3.56 µM (active) and 11 µM (active) | inactive | 35.6 µM (active) and 12.3 µM (active) |  |
| Oc1ccc(Cl)cc1Cl |  | inactive | inactive | inactive |  | -0.925% (inactive) and -0.996% (inactive) | inactive | inactive |  | inactive | inactive |
| O=NN(c1ccccc1)c1ccccc1 |  | inactive | inactive |  |  |  | inactive | inactive | inactive | inactive | inactive |
| CC1=C(C(=O)Nc2ccccc2)SCCO1 |  | inactive | inactive |  |  | -23.3% (inactive) and -26.7% (inactive) | inactive | inactive |  | inactive | inactive |
| CC(C)=CC1C(C(=O)OCN2C(=O)C3=C(CCCC3)C2=O)C1(C)C (stereo not given) |  | inactive |  |  | -16.7% (inactive) | -22.5% (inactive) | inactive | inactive | inactive | inactive | inactive |
| CCCCCCCCCC(CC)c1ccc(S(=O)(=O)O)cc1 (stereo not given) |  | inactive |  |  |  |  | inactive | 39.3 µM (active) and inactive | inactive | inactive | inactive |
| ClC(Cl)=C(Cl)C(Cl)=C(Cl)Cl |  | inactive | inactive |  |  |  | inactive | inactive | inactive | inactive | inactive |
| N#CCCCCC#N |  | inactive | inactive | inactive |  | 8.89% (inactive) and 3.44% (inactive) | inactive | inactive | inactive | inactive | inactive |
